# Screening data as filed in PubChem.
# Shown are actives, neighbours in structure and some others; about 22% of the full set was active somewhere.
# Pf growth 48h – Primary qHTS for delayed death inhibitors of the malarial parasite plastid, 48 hour incubation | Potency, µM (series often up to 28.7 µM), inactives show top-dose activity change, negative = inhibition, actives largely listed as inhibitors | actives 5.9% (n = 310,000) | P. falciparum luciferase growth in erythrocytes, 48 h; note: potency is the fitted concentration of half-maximal effect; % is set by controls: 0 for no effect and ±100 for the full control effect
#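 Erythrocytes infected with P. falciparum carrying an integrated firefly luciferase reporter (2% hematocrit, 0.1% parasitemia final) were exposed to compounds in RPMI 1640 with 0.5% Albumax at 37 C, 5% CO2. Growth inhibition was scored as reduced luminescence.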
# Pf growth 96h – Primary qHTS for delayed death inhibitors of the malarial parasite plastid, 96 hour incubation; P. falciparum luciferase reporter growth, 96 h; Potency, µM (series often up to 28.7 µM), for the others: top-dose activity change, negative = inhibition, usual class: inhibitors; actives 6.9% (n = 320,000); note: potency is the fitted concentration of half-maximal effect; % is set by controls: 0 for no effect and ±100 for the full control effect
#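 Readout is luminescence from an integrated firefly luciferase in P. falciparum. Red cells, 2% hematocrit and 0.05% parasitemia final, were cultured with compound through two parasite generations (96 hours) at 37 C, 5% CO2.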
# LmPK inhibitor – qHTS Assay for Inhibitors of Leishmania Mexicana Pyruvate Kinase (LmPK) | Q27686 | purified LmPK, Kinase-Glo ATP luminescence, 1 h | Potency, µM (series often up to 57.5 µM), for inactives: top-dose activity change, negative = inhibition, most hits filed as inhibitors | actives 0.37% (n = 290,000) | AID 1721, 2009; note: potency is the fitted concentration of half-maximal effect; % is set by controls: 0 for no effect and ±100 for the full control effect
# Target sequence (Q27686 whole entry, looked up): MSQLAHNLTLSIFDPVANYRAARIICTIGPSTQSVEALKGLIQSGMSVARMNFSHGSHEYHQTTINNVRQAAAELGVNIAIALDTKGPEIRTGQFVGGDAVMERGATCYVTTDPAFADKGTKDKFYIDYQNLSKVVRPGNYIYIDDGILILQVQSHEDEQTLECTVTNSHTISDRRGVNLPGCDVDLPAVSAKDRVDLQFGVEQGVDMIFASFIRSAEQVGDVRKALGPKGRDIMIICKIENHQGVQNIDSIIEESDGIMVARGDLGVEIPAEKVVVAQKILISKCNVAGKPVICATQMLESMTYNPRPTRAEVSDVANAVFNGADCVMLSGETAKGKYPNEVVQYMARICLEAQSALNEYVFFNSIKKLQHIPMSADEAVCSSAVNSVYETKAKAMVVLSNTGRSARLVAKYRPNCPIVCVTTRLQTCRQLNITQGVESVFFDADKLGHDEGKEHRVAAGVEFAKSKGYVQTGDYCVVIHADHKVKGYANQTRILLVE
#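 In 50 mM imidazole pH 7.2 with 7 mM MgCl2, LmPK (0.1 nM) turned over PEP (0.5 mM) and ADP (0.1 mM) for 1 h at room temperature. Luciferase read-out of ATP.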
# CHX counter – Cycloheximide Counterscreen for Small Molecule Inhibitors of Shiga Toxin | cell reporter, cycloheximide protein synthesis inhibition counterscreen | max response, % | actives 12% (n = 300,000); in the data active = max response mostly above about 13%, no sharp cut-off; inactive = mostly below about 14%; note: read at 38.3 µM for the half of the compounds with a filed dose; 0% is about no effect
# Shiga toxin inh – A qHTS for Small Molecule Inhibitors of Shiga Toxin; inhibition, % at 38.7 µM; actives 9.2% (n = 290,000); AID 2315, 2010; Vero cells, Shiga toxin protein synthesis inhibition reporter; in the data active = inhibition mostly above about 28%, no sharp cut-off; inactive = mostly below about 43%; note: 0% is about no effect
# Starred values were filed as active, the others as inactive; ? = inconclusive; / = no result shown; [ ] = another dose, or the depositor's remark. Unless noted, calls come from the whole dose curve; as a rule, active = well fitted inhibition curve with a large enough effect; inconclusive = small, poorly fitted or top-dose-only effect, or another doubt; inactive = no such curve, though single readings can be large or run the other way.
SMILES,Pf growth 48h,Pf growth 96h,LmPK inhibitor,CHX counter,Shiga toxin inh
Cc1ccc(NC(=O)C2CCN(S(=O)(=O)c3ccc4c(c3)CCCC(=O)N4)CC2)c(Br)c1,-12.6%,-21.5%,-1.9%,-3.8,-6.2
Cc1ccc(CCCNC(=O)C2CCC(=O)N(Cc3cccc(F)c3)C2)cc1 (stereo not given),?,6.6%,-0.1%,13.8*,-2.2
COc1cccc(/C=N/n2c(N)c(S(=O)(=O)c3cccs3)c3nc4ccccc4nc32)c1OC,?,?,2.7%,-1.2,26.1
COc1ccc(-c2cc(=O)c3cc(C)ccc3[nH]2)cc1,24.0%,?,-8.2%,35.4*,53.1*
O=C(c1ccccc1)N1CN2CN(C(=O)c3ccccc3)CC([N+](=O)[O-])(C2)C1,?,0.0%,-1.0%,0.3,1.2
CCc1ccc(NC2=NCC(=O)N2Cc2ccc3c(c2)OCO3)cc1,0.1%,9.28µM*,-1.9%,-1.5,-3.4
CSCC[C@H](NC(=O)[C@@H]1CCCN1C(=O)CNC(=O)[C@H](CCCCN)NC(=O)[C@H](Cc1cnc[nH]1)NC(=O)[C@H](CO)NC(=O)[C@H](CC(C)C)NC(=O)[C@H](CCCN=C(N)N)NC(=O)[C@@H]1CCCN1C(=O)[C@H](CCCN=C(N)N)NC(=O)[C@@H]1CCC(=O)N1)C(=O)N1CCC[C@H]1C(=O)N[C@@H](Cc1ccccc1)C(=O)O,/,/,/,3.4,-5.3
CCOCCCNC(=O)c1ccc(OC)cc1,57.6%,/,-0.9%,21.2*,32.1
COc1cccc(-c2nn(C)c3sc(C(=O)N4CCOCC4)cc23)c1,/,2.33µM*,7.3%,1.3,7.6
O=C(O)c1cccnc1SCc1ccccc1Cl,19.9%,?,3.2%,0.9,-14.3
CCC1(c2ccc(Cl)cc2)NC(=O)N(CC(=O)NC2CCCC(C)C2C)C1=O (stereo not given),?,-25.9%,/,/,/
C[C@H]1CC[C@H]2C(=O)N3[C@H](c4cccc(N5CCCC5=O)c4)[C@@H](C)CC[C@H]3C(=O)N2[C@@H]1c1cccc(N2CCCC2=O)c1,?,?,2.9%,-4.4,-5.9
CCCCn1c(N)c(N(CC(C)C)C(=O)c2cnccn2)c(=O)[nH]c1=O,-21.9%,24.1%,/,/,/
CN1CCN(C(=O)/C=C/c2c(F)cccc2Cl)CC1,0.0%,37.3%,-9.9%,19.3*,11.0
CCOC(=O)C1(CCCc2ccccc2)CCN(C(=O)c2ocnc2C)CC1,?,2.2%,1.4%,7.5,-1.2
Cc1ccccc1NC(=O)/C(C#N)=C/c1ccc(-c2ccc(Cl)c(C(=O)O)c2)o1,15.4%,4.1%,5.6%,11.8*,15.0
Cc1ccnc(NC(=O)c2ccc(Cl)c(S(=O)(=O)N3CCCC3)c2)c1,9.2%,?,/,/,/
CN(Cc1ccccc1)S(=O)(=O)c1cccc2cccnc12,/,-28.1%,10.9%,11.9,7.9
Cc1ccc(NC(=O)CC2(CC(=O)O)CCCC2)c(C)c1,2.6%[0.00184 µM],4.15µM*,-1.9%,-4.6,6.6
O=C(CSC1=NC2(CCCCCC2)N=C1c1ccccc1)Nc1ccc2c(c1)OCCO2,?,-0.9%,3.8%,3.5,-5.9
O=C(Nc1ccc(N2CCOCC2)c(Cl)c1)c1ccccc1Cl,65.8%,?,1.9%,30.0*,60.1*
Cc1nc2sccn2c(=O)c1CCN1CCC(=C(c2ccccc2)c2ccc(F)cc2)CC1,14.7µM*,14.7µM*,-2.3%,-4.8,-15.6
Cc1ccc(C2CC(c3ccccc3)n3ncnc3N2)cc1 (stereo not given),-2.0%,13.1µM*,-0.2%,-4.5,-6.0
CC(=O)Nc1c(S(=O)(=O)c2ccccc2)c2nc3ccccc3nc2n1Cc1ccccc1,?,268.2%,5.9%,-2.7,-7.5
O=C1NC(c2ccccc2)=C(c2ccc3ccccc3n2)C(c2ccc(F)cc2)N1 (stereo not given),5.22µM*,4.15µM*,3.6%,-3.4,-7.7
SMILES,Pf growth 48h,Pf growth 96h,LmPK inhibitor,CHX counter,Shiga toxin inh
Cc1ccc(/C=N/n2c(-c3ccccc3)n[nH]c2=S)cc1,9.7%,8.5%,-14.3%,-1.5,/
COC(=O)c1ccc(OCC(=O)c2cccc(OC)c2)cc1,149.3%,1.7%,3.3%,42.8*,64.5*
COc1ccc(CCCNC(=O)C2CCC(=O)N(Cc3ccccc3F)C2)cc1 (stereo not given),-19.8%,-22.3%,1.3%,30.6*,27.2
O=C(Nc1ccncc1)c1cccc2ccccc12,?,?,10.7%,15.2,1.7
Clc1cccc(-c2nn3c(Cn4cnc5ccccc54)nnc3s2)c1,13.1µM*,12.8%,1.1%,-2.5,-20.0
CC(=O)c1sc(-c2c(C)nc3sccn23)nc1C1CCCC1,/,?,1.4%,-1.1,15.4
CC(=O)N1C(C)(C)CC(=NOS(=O)(=O)c2ccccc2)CC1(C)C,-20.5%,10.5%,-0.1%,-1.7,11.5
Cc1onc(NC(=O)NC(=O)c2ccccc2F)c1Br,30.3%,17.9%,-6.9%,21.4*,37.2
COc1ccccc1CCC(=O)OCC(=O)Nc1cc(C)nn1-c1ccccc1,-4.8%,16.2%,/,/,/
OC[C@@H]1O[C@H](OC2[C@@H](O)[C@@H](O)C(O)O[C@@H]2CO)[C@H](O)[C@@H](O)[C@@H]1OC1O[C@H](CO)[C@@H](O)[C@H](O)[C@@H]1O (stereo not given in full),/,/,/,-8.4,8.3
CCc1nc(SCC(=O)c2ccc3c(c2)OCCO3)c2ccccc2n1,?,10.4µM*,1.5%,0.7,13.7
Cn1nc(C(=O)N2CCN(C(c3ccccc3)c3ccccc3)CC2)c2ccccc2c1=O,4.65µM*,11.7µM*,-2.3%,-2.5,-4.3
O=C(CN1CCCc2ccccc21)N/N=C/c1c(O)ccc2ccccc12,?,?,2.6%,33.5*,48.1*
C/C(=N\NC(=S)NC1CCCCC1)c1ccc(C#N)cc1,-5.8%,0.0%,-2.3%,-4.3,1.2
Clc1cccc(CSc2ccc(-c3ccco3)nn2)c1,38.1%,11.1%,-1.8%,31.2*,61.1*
COc1cc(/C=N/NC(=O)c2ccccc2O)ccc1OCC(=O)Nc1ccccc1,?,-23.2%,0.6%,14.5*,19.4
CN(CCOc1ccccc1)C(=O)C1CCC(=O)N(CCc2ccc(Cl)cc2)C1 (stereo not given),-13.1%,-13.6%,-1.3%,46.5*,87.2*
O=C(CSc1nnc(-c2ccc(F)cc2)o1)NC1CCCCC1,-0.7%,22.6%,-1.5%,-1.7,-3.1
CCC(=O)c1c(O)cc(O)cc1O,-17.9%,?,/,/,/
COc1ccc(-c2cc(C(=O)Oc3ccc([N+](=O)[O-])cc3)c3ccccc3n2)cc1,-3.8%,13.1µM*,-2.2%,9.6,3.2
CSc1nc(N)nc(SCCS(=O)(=O)c2ccc(Cl)cc2)c1C#N,-16.8%,13.0%,-3.8%,4.5,1.1
O=C1C(c2ccccc2)=C(N2CC2)c2ccccc21,5.86µM*,3.7µM*,-0.1%,16.5,40.7
Cc1c(C(=O)NC(C)CCc2ccccc2)cccc1[N+](=O)[O-] (stereo not given),?,35.6%,1.8%,-7.6,-9.4
